# Source: PubChem
# GLP1R ag – agonists of human GLP-1 receptor. AID 624172. Potency, µM (top dose mostly 45.6 µM), for inactives: top-dose activation, usual class: activators. 380,000 compounds, 0.007% hits. P43220. HEK293 GLP-1R CRE-luciferase, luminescence, 4-6 h; cells express a hypersensitive GLP-1R form; note: potency is the fitted concentration of half-maximal effect; % of control where 0% means no effect
# Target sequence (P43220 whole entry, looked up): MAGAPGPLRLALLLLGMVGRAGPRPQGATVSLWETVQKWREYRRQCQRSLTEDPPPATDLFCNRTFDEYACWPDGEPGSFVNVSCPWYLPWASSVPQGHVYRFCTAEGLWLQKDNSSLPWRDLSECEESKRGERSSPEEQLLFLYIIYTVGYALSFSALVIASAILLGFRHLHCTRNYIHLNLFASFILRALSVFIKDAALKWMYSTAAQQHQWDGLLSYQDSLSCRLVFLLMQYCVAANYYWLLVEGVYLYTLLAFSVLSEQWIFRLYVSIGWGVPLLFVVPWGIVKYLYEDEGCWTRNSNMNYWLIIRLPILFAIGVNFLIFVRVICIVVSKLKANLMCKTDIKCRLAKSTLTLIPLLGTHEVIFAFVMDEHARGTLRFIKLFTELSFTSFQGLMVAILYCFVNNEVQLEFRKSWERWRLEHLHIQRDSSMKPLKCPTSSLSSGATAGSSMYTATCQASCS
# D3 antag – antagonists of human D3 dopamine receptor. P35462. D3R cells, DiscoveRx beta-arrestin luminescence, antagonist mode; stronger effect = lower value. max response, negative = inhibition, %. 360,000 compounds, 2.5% hits; in the data active = max response below about -50%; inconclusive = no clear call, values can overlap the other calls; note: % is set by controls: 0 for no effect and ±100 for the full control effect
#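 Cells plated overnight at 1500 cells/well, then exposed to library compounds with dopamine controls for 90 minutes at 37 degrees C. DiscoveRx reagent added for 30–60 minutes at room temperature; luminescence read, quantitative HTS format.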
# ClpP mod – qHTS Assay for Activators of ClpP. ATP-dependent Clp protease proteolytic subunit (Bacillus subtilis (strain 168)), P80244. purified B. subtilis ClpP, FRET peptide cleavage, 20 min. Potency, µM (doses to about 57.5 µM), for inactives: at the highest dose activity change, negative = active. 340,000 compounds, 1.9% hits. AID 651965, 2013; active = well fitted falling curve with a large enough effect; inconclusive = small, poorly fitted or top-dose-only effect; inactive = no such curve, though single readings can be large or run the other way; note: potency is the fitted concentration of half-maximal effect; the source files actives as falling curves though it sought activators and does not explain the sign; nearly all actives have a fitted effect of over 65% in size
#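 ClpP 10 microg/mL final, pH 8 Tris/KCl buffer with BSA, glycerol, Tween-20; compound pinned in; FRET-FV substrate; RT 20 min; Ex320/Em430; ΔFRET vs ADEP 5.8 microM, DMSO, no enzyme.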
# GLP1R inv ag – GLP-1 receptor (human) inverse agonism; P43220; HEK293 GLP-1R CRE-luciferase, luminescence, 24 h; GLP-1R form is constitutively active; Potency, µM (doses to about 38.3 µM), inactives show at the top dose activity change, negative = inhibition, most hits filed as inhibitors; 410,000 compounds, 1.6% hits; AID 624417; note: potency is the fitted concentration of half-maximal effect; % is set by controls: 0 for no effect and ±100 for the full control effect; nearly all actives have a fitted effect of over 55% in size
#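 Inverse agonism was detected as reduced cAMP-driven luciferase luminescence after 24 h compound treatment. The cells were HEK293 clones expressing constitutively active human GLP-1R with the reporter. Reporter-only and GPR119 cell lines served as counterscreen controls.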
# GLP1R cytotox – cytotoxicity in counter-screen for GLP-1R inverse agonists. Potency, µM (doses to about 38.3 µM), inactives show top-dose activity change, negative = inhibition, most hits filed as inhibitors. HEK293 cAMP-luciferase reporter cells, luminescence, 24 h. 410,000 compounds, 0.13% hits;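 note: loss of luciferase light is scored as toxicity; potency is the fitted concentration of half-maximal effect; % is set by controls: 0 for no effect and ±100 for the full control effect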
#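 Here, cytotoxicity is scored as loss of luminescence. The MLSMR collection was tested on cells seeded in medium containing 10% Nu serum, with a 24 hr compound exposure preceded by 12 hours of culture.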
# DRD3 agonist – activates the human D3 dopamine receptor; AID 652048; D3R DiscoveRx beta-arrestin cells, luminescence, 90 min; 410,000 compounds, 0.58% hits; P35462; max activation, %; in the data active = max activation above about 30%; note: 0% is about no effect
#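 Cells at 1500/well, incubated overnight, then treated with pinned compounds (dopamine as control) for 90 min at 37 degrees C. DiscoveRx reagent added for 30 - 60 minutes at room temperature; luminescence read.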
# * = called active by the depositor; ? = inconclusive; · = not tested or not shown. Compounds with a hit are over-represented: about 5.7% of the library has one in this group of screens. Unless noted, calls come from the whole dose curve; as a rule, active = well fitted curve in the direction sought with a large enough effect; inconclusive = small, poorly fitted or top-dose-only effect, or another doubt; inactive = no such curve, though single readings can be large; an effect the other way counts as inactive or inconclusive.
SMILES,GLP1R ag,D3 antag,ClpP mod,GLP1R inv ag,GLP1R cytotox,DRD3 agonist
CCN(CC)CCNc1ccc(C)c2sc3ccc(O)cc3c(=O)c12,-27%,-11,-1%,10µM*,?,-7
CO/N=C1\C[C@]2(C[C@@H]3C[C@H](C/C=C(/C)C[C@@H](C)/C=C\C=C4\CO[C@@H]5[C@@H](O)C(C)=C[C@@H](C(=O)O3)[C@]45O)O2)O[C@@H](/C(C)=C/C(C)C)[C@H]1C,-5%,·,·,·,·,·
Cc1ccc(S(=O)(=O)NCCc2csc(-c3ccc(Cl)cc3)n2)cc1,-2%,·,-24%,?,-1%,1
O=C(NCCCN1CCC(Cc2ccccc2)CC1)c1ccc(CS(=O)c2ccccc2Cl)o1 (stereo not drawn),0%,-108*,0%,?,-17%,-5
S=C(NCc1ccccc1)Nc1cccc2ccccc12,-3%,-7,?,10µM*,?,2
Cc1ccc(NC(=O)CN(C)C(=O)CSc2nc(C)cs2)cc1,7%,-62*,·,-11%,6%,-18
C=CC(=O)N1C/C(=C/c2ccccc2)C(=O)/C(=C\c2ccccc2)C1,-19%,-62*,32µM*,4.5µM*,?,-19
COc1ccccc1-c1cc(C(F)(F)F)nc(NCc2cccs2)n1,5%,3,?,?,21%,2
CCOC(=O)c1c(Nc2ccc(C)cc2)nnc(-c2ccccc2)c1-c1ccccc1,-3%,·,-3%,11µM*,0%,22
CN=c1scc(-c2ccccc2F)n1/N=C/c1ccc(O)c(O)c1O,-15%,11,0%,-12%,?,107*
CCOC(=O)CSc1nnc(NCC(=O)OC)c(=O)[nH]1,-15%,-56*,1%,0%,-5%,-14
Cc1ccc(S(=O)(=O)Cn2nnnc2C(C(C)C)N2CCSCC2)cc1 (stereo not drawn),8%,-16,-1%,?,9%,-11
COc1ccc(Cl)cc1NC(=O)C1CC(=O)N(C2CCCCC2)C1 (stereo not drawn),0%,-4,1%,?,-16%,-30
Cc1ccc(CNC(=O)CN2C(=O)C3CCCCN3c3ccc(C(=O)N(C)C)cc32)cc1 (stereo not drawn),·,·,-4%,-5%,-5%,9
CCOc1ccc(N(Cc2cc3cc(OC)ccc3[nH]c2=O)S(C)(=O)=O)cc1,26%,-10,28µM*,0%,-15%,-5
COc1cc(NC(=O)CN2c3ccccc3S(=O)(=O)c3ccccc32)cc(OC)c1,·,·,-21%,-22%,1%,-6
CCCCNC(=O)C(CC)Sc1nnc(-c2ccc(OC)c(OC)c2)c(-c2ccc(OC)c(OC)c2)n1 (stereo not drawn),·,·,-9%,21%,-2%,5
Cc1ccc(NC(=O)CN2CCCCCC2)cc1Br,10%,-85*,·,?,4%,-22
CCCN(CC1CC1)C(=S)NC(=O)c1ccccc1C,20%,21,0%,?,-25%,2
CCCCN(CCCC)c1ccc(C(=O)c2ccccc2C(=O)O)c(O)c1,-5%,-81*,2%,?,?,-9
Cc1cc(Cl)ccc1NC(=O)CN1CCCC1,10%,4,·,6%,8%,-23
COc1ccc(Br)cc1CN(C)C(C)C(=O)Nc1cc([N+](=O)[O-])ccc1OC (stereo not drawn),9%,-3,1%,6%,9%,-17
CCc1cccc(CC)c1N(COC)C(=O)Cn1c(C)nc2ccccc21,·,·,4%,2.2µM*,7%,-3
CCc1nc(N2CCCC2)c(C#N)c2c1CCCC2,26%,-14,20µM*,12%,18%,-4
O=C(NCCN1CCN(C(=O)c2ccc(Br)cc2)CC1)c1ccc(Br)cc1,-1%,-98*,0%,?,-9%,-24
